Rows were chosen to be rich in hits. Some 3.7% of all compounds tested hit in one or more screens of this group.
Anthrax LF inh2 – Bacillus anthracis LF protease inhibitors, primary screen, biochemical, multiplex microsphere, MLPCN library. Lethal factor (Bacillus anthracis), P15917. multiplex microsphere protease cleavage assay. inhibition, % at 10 µM. 0.12% of 360,000 active. AID 588501, 2011
Target sequence (P15917 whole entry, looked up): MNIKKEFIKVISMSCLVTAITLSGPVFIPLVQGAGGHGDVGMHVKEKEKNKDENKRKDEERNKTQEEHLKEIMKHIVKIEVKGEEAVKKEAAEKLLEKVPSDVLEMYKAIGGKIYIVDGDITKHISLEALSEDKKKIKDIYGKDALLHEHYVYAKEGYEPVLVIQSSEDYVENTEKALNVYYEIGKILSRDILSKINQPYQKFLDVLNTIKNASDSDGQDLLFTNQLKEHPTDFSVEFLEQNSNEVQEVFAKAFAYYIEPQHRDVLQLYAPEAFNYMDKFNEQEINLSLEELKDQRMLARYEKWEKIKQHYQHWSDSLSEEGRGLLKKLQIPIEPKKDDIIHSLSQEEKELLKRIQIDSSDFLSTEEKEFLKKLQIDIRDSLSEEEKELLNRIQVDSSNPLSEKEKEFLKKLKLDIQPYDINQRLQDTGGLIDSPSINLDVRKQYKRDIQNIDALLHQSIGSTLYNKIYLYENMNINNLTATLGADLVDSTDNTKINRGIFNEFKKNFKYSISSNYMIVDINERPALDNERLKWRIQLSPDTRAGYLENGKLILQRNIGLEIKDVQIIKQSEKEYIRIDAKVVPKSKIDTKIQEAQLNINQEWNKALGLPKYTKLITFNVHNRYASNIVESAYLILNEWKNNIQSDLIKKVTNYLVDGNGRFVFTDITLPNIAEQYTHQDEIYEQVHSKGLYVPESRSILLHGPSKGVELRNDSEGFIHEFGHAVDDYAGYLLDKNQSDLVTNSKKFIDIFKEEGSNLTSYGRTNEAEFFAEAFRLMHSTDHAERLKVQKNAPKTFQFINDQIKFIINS
BJeLR viability – MLPCN primary cell-based screen for lethality selective to Ras in HRASV12 cells; BJeLR (HRASV12) viability, CellTiter-Glo ATP luminescence, 48 h; AID 1554, 2009; 0.17% of 300,000 active; inhibition, % (test concentration not listed); in the data active = inhibition above about 50%; inconclusive = no clear call, values can overlap the other calls
BH1578 lux ind – inducers of Vibrio cholerae quorum light production without autoinducers, primary screen, BH1578 luxS cqsA deficient, single point; 0.16% of 350,000 active; activation, % at 18.7 µM; V. cholerae BH1578 lux reporter, luminescence, 6 h; in the data active = activation mostly above about 9.7%, no sharp cut-off; inconclusive = no clear call, values can overlap the other calls; inactive = mostly below about 3.7%
BoNT-A LC inh2 – BoNT/A light chain protease inhibitors, primary screen, biochemical, flow cytometry, MLPCN library | Botulinum neurotoxin type A light chain protease (Clostridium botulinum A str. ATCC 3502) | multiplex microsphere protease substrate cleavage | inhibition, % at 10 µM | 0.17% of 360,000 active
BoNT F protease – BoNT/F light chain protease inhibitors, primary screen, biochemical, flow cytometry, MLPCN library | Botulinum neurotoxin type F light chain protease (Clostridium botulinum) | Multiplex microsphere protease cleavage assay | inhibition, % at 10 µM | 0.22% of 360,000 active; in the data active = inhibition above about 35%, passing the limit was not always enough; inconclusive = no clear call, values can overlap the other calls
Autofluor counter – compound fluorescence in toxin protease inhibitor counterscreen; 3.1% of 360,000 active; fluorescence intensity (no concentration beside the values); AID 624483; compound autofluorescence counterscreen, microsphere flow cytometry; active compounds read high; in the data active = fluorescence intensity above about 16000; inconclusive = no clear call, values can overlap the other calls
Large screens that a line does not name were inactive. Rule as the data show it, unless noted: active = inhibition above about 30%; inconclusive = no clear call, values can overlap the other calls; inactive = below that.

CCOc1ccc(NC(=O)CN2C(=O)NC(CCc3ccccc3)C2=O)cc1OCC (configuration not stated)	none (no result: BJeLR viability)
CCCCC[C@@H](C)N1C[C@@H](COCc2ccccc2)Oc2cc(N3CCC[C@H]3COC)ccc2S1(=O)=O	none (no result: BJeLR viability, BH1578 lux ind)
CCCCNC(=S)NNC(=O)c1sccc1C	Autofluor counter 16469
COc1ccc(CNC(=O)/C=C/c2cc([N+](=O)[O-])ccc2OC(F)F)cc1	BoNT-A LC inh2 inconclusive, Autofluor counter 16762
CCN(CC)c1ccc(NC(=O)c2ccc(Br)o2)c(C)c1	Autofluor counter 20876
N#Cc1c(NC(=O)CSc2ncn[nH]2)sc2c1CCCCC2	BoNT-A LC inh2 inconclusive, Autofluor counter 22487
COc1ccc(CNC2=CC(=O)CC(C)(C)C2)cc1	Autofluor counter 24712
COc1cc(-c2nnc(COC(=O)c3ccc([N+](=O)[O-])o3)o2)cc(OC)c1OC	none (no result: BJeLR viability)
CC1CCC/C(=N\NC(=S)NCc2ccccc2)C1 (configuration not stated)	none
Nn1c(COc2ccccc2F)nnc1SCC(=O)NCC1CCCO1 (configuration not stated)	none (no result: BJeLR viability)
CCCCOC(=O)Nc1ccc(C(=O)OC)cc1	Autofluor counter 21923
O=C(NC1CC1)C1CCN(Cc2cnn(-c3ccccc3)c2-n2cccc2)CC1	Autofluor counter 23345
CCOCCCNC(=O)C(NC(=O)c1ccc(NC(C)=O)cc1)c1ccc(C)cc1 (configuration not stated)	none
CC1(C(=O)NCCC(F)(F)F)Cc2c(-c3ccccc3)ccnc2O1 (configuration not stated)	none (no result: BJeLR viability)
O=C1N(CN2CCC3(CC2)OCCO3)c2ccccc2C12OCCCO2	Autofluor counter 22108
O=C(CCc1ccc(S(=O)(=O)N2CCOCC2)cc1)Nc1nccs1	none
CCOC(=O)c1ccc(NC(=O)COc2ccc(S(=O)(=O)NC(C)CC)cc2)cc1 (configuration not stated)	none
Cc1cc(C)n(-c2ccc(OCC(=O)O)nn2)n1	Autofluor counter 23964
Clc1ccc2c(c1)[C@H]1OCC[C@H]1[C@@H](c1ccco1)N2	none
CCCc1cc(Nc2cccc(OC)c2)n2ncnc2n1	Autofluor counter 23259
Cc1ccc(C(=O)Nc2cccc(NC(=O)c3cccs3)c2)c(C)c1	BoNT F protease inconclusive
c1ccc2c(CN3CCCCCCC3)c[nH]c2c1	Autofluor counter 17395
O=C(c1cc2sccc2n1Cc1ccc(F)cc1)N1CCN(c2nc3ccccc3s2)CC1	none
COc1ccc(NC(=O)NCCCN2CCCCC2C)cc1 (configuration not stated)	none
Cc1cccc(C)c1NC(=O)C1c2ccccc2OCC(=O)N1Cc1ccccc1 (configuration not stated)	none (no result: BJeLR viability, BH1578 lux ind)
CCOc1ccc(NC(=O)CN(C)C(=O)C(C)Oc2ccc(Cl)cc2)cc1OCC (configuration not stated)	none (no result: Anthrax LF inh2, BJeLR viability, BoNT-A LC inh2, BoNT F protease, Autofluor counter)
CCCNC(=O)C1(C)CCCN(CCC(=O)c2ccccc2)C1 (configuration not stated)	none (no result: BJeLR viability)
COc1ccc(C(NC(=O)CN2C(=O)NC3(CCc4ccccc43)C2=O)c2ccc(OC)cc2)cc1 (configuration not stated)	Autofluor counter inconclusive (no result: BJeLR viability)
CCC(CC)NC(=O)COC(=O)c1ccc(NS(=O)(=O)c2ccc3c(c2)OCCO3)cc1	BoNT-A LC inh2 inconclusive, Autofluor counter 23057
N#C/C(=C/c1ccc(-c2ccccc2)o1)c1nc(-c2cccs2)cs1	Anthrax LF inh2 34, BoNT-A LC inh2 48 (no result: BJeLR viability)
COc1cccc(C(c2c(O)nc(SC)n(C)c2=O)c2c(O)nc(SC)n(C)c2=O)c1	Autofluor counter 21226
COc1ncnc2c1oc1nc(C(C)C)c3c(c12)CC(C)(C)OC3	none
COc1ccc(-c2csc(C(O)c3ccc(F)cc3)n2)cn1 (configuration not stated)	none (no result: BJeLR viability)
COc1ccc(CCNC(=O)CSc2nc3ccsc3c(=O)n2Cc2ccccn2)cc1OC	none (no result: BJeLR viability)
COc1cccc(-c2cc(C(=O)Nc3cnn(Cc4ccccc4C)c3)no2)c1	none
Cn1c(C(=O)N2CCN(c3nc4ccccc4s3)CC2)cc2sccc21	Autofluor counter 19151
CCCCC(=O)N(C)c1c(C)nc2ccc(C(=O)N3CCN(S(=O)(=O)CC)CC3)cn12	none (no result: BJeLR viability)
CC(=O)NCC(=O)OCC(=O)c1ccc(C)c(C)c1	none
Cc1cc2nc(/C=C/c3cccnc3)[nH]c2cc1C	BJeLR viability 53, BoNT F protease inconclusive
O=C1c2ccccc2C(=O)N1CCc1nc(-c2ccccn2)no1	Autofluor counter 21427
CCc1cccc2c(C(=O)COC(=O)c3c(C)noc3C)c[nH]c12	none
Cc1nn(-c2ccccc2)c(C)c1/C=N/NC(=O)c1cc(-c2ccc(Cl)s2)[nH]n1	Autofluor counter 17595
CCCCCC(=O)Nc1c(-c2cccs2)c(=O)c2ccccc2n1C	Autofluor counter 16847
CCCCCn1c(CN2CCN(Cc3ccccc3)CC2)nc2c1c(=O)[nH]c(=O)n2C	Autofluor counter 22888
COc1ccc(-c2nc3ccccn3c2Cl)cc1	none
Cc1cc(C)n2nc(CCc3ccccc3)nc2n1	Autofluor counter 23082
Cc1cccc(NS(=O)(=O)c2ccc(Br)s2)n1	Autofluor counter 19822
COc1ccccc1-c1cc(C(=O)Nc2cc(C)nn2-c2ccccc2)no1	Autofluor counter 20928
Cc1cc(C)nc(N2CCCC(C(=O)Nc3ccc4c(c3)OCCO4)C2)n1 (configuration not stated)	none
Cc1cc(NC(=O)Cn2cc(C(F)(F)F)cc(Cl)c2=O)no1	BoNT-A LC inh2 inconclusive, Autofluor counter 21524
COc1cccc(NC(=O)Cc2nnc(SCC(=O)NC(C)c3ccccc3)n2C)c1 (configuration not stated)	BoNT-A LC inh2 inconclusive, Autofluor counter 21780
CC(C)c1ccc(NC(=O)c2cc(-c3cc(F)ccc3OCC3CCCO3)n[nH]2)cc1 (configuration not stated)	none (no result: BJeLR viability)
O=C(NCc1ccccn1)C1CCN(Cc2cnn(-c3ccccc3)c2-n2cccc2)CC1	Autofluor counter 22540
Cc1ccc(/C=C2\SC(=S)N(C3CCS(=O)(=O)C3)C2=O)o1 (configuration not stated)	BoNT-A LC inh2 35.0
COc1cc(NS(=O)(=O)c2ccc(NC(=O)c3ccco3)cc2)nc(OC)n1	Autofluor counter 17434
Oc1ccc(-n2cccc2/C=N/n2cnnc2)cc1	none
